Reference: the supplement of paper PMC4466140

molecular target: AgAbp1; test: SPOT peptide array binding signal intensity (averaged, normalized) (arbitrary units (background-subtracted, floor 0; scale differs between SH3 domains)); higher = stronger binding of the SH3 domain to the peptide
Procedure, shortened: (§1)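 Binding signal is given in arbitrary units that differ between domains and is the normalized, background-subtracted spot intensity averaged across replicates. Each GST-SH3 fusion from one of four yeast species was made in E. coli BL21(DE3), purified on glutathione Sepharose and incubated at 10 μg/ml overnight at 4°C on cellulose-bound synthetic 15-mer peptides in which cysteines were replaced by serines. Detection used anti-GST antibody, an HRP anti-mouse secondary and luminol, followed by imaging and Genespotter quantification.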

Binder | SPOT peptide array binding signal intensity
KKIRLIFTYPSTVGR | 11

molecular target: AgBbc1; test: as above
Procedure, shortened: as §1

Binder | SPOT peptide array binding signal intensity
KKIRLIFTYPSTVGR | 22.8

molecular target: AgBem1-D1; test: as above
Procedure, shortened: as §1

Binder | SPOT peptide array binding signal intensity
KKIRLIFTYPSTVGR | 241

molecular target: AgBzz1-D1; test: as above
Procedure, shortened: as §1

Binder | SPOT peptide array binding signal intensity
KKIRLIFTYPSTVGR | 22.5

molecular target: AgBzz1-D2; test: as above
Procedure, shortened: as §1

Binder | SPOT peptide array binding signal intensity
KKIRLIFTYPSTVGR | 50

molecular target: AgCyk3; test: as above
Procedure, shortened: as §1

Binder | SPOT peptide array binding signal intensity
KKIRLIFTYPSTVGR | 49

molecular target: AgFus1; test: as above
Procedure, shortened: as §1

Binder | SPOT peptide array binding signal intensity
KKIRLIFTYPSTVGR | 2480

molecular target: AgHof1; test: as above
Procedure, shortened: as §1

Binder | SPOT peptide array binding signal intensity
KKIRLIFTYPSTVGR | 47

molecular target: AgHse1; test: as above
Procedure, shortened: as §1

Binder | SPOT peptide array binding signal intensity
KKIRLIFTYPSTVGR | 1210

molecular target: AgLsb1; test: as above
Procedure, shortened: as §1

Binder | SPOT peptide array binding signal intensity
KKIRLIFTYPSTVGR | 58.8

molecular target: AgLsb4; test: as above
Procedure, shortened: as §1

Binder | SPOT peptide array binding signal intensity
KKIRLIFTYPSTVGR | 577

molecular target: AgMyo5; test: as above
Procedure, shortened: as §1

Binder | SPOT peptide array binding signal intensity
KKIRLIFTYPSTVGR | 2.5

molecular target: AgNbp2; test: as above
Procedure, shortened: as §1

Binder | SPOT peptide array binding signal intensity
KKIRLIFTYPSTVGR | 688

molecular target: AgRvs167; test: as above
Procedure, shortened: as §1

Binder | SPOT peptide array binding signal intensity
KKIRLIFTYPSTVGR | 6.17

molecular target: AgSho1; test: as above
Procedure, shortened: as §1

Binder | SPOT peptide array binding signal intensity
KKIRLIFTYPSTVGR | 426

molecular target: AgSla1-D1-D2; test: as above
Procedure, shortened: as §1

Binder | SPOT peptide array binding signal intensity
KKIRLIFTYPSTVGR | 428

molecular target: AgSla1-D3; test: as above
Procedure, shortened: as §1

Binder | SPOT peptide array binding signal intensity
KKIRLIFTYPSTVGR | 4.5

molecular target: CaAbp1-D1; test: as above
Procedure, shortened: as §1

Binder | SPOT peptide array binding signal intensity
KKIRLIFTYPSTVGR | 504

molecular target: CaAbp1-D2; test: as above
Procedure, shortened: as §1

Binder | SPOT peptide array binding signal intensity
KKIRLIFTYPSTVGR | 268

molecular target: CaBbc1; test: as above
Procedure, shortened: as §1

Binder | SPOT peptide array binding signal intensity
KKIRLIFTYPSTVGR | 86.8

molecular target: CaBem1-D1; test: as above
Procedure, shortened: as §1

Binder | SPOT peptide array binding signal intensity
KKIRLIFTYPSTVGR | 73.5

molecular target: CaBzz1-D1; test: as above
Procedure, shortened: as §1

Binder | SPOT peptide array binding signal intensity
KKIRLIFTYPSTVGR | 142

molecular target: CaBzz1-D2; test: as above
Procedure, shortened: as §1

Binder | SPOT peptide array binding signal intensity
KKIRLIFTYPSTVGR | 99.2

molecular target: CaCyk3; test: as above
Procedure, shortened: as §1

Binder | SPOT peptide array binding signal intensity
KKIRLIFTYPSTVGR | 118

molecular target: CaFus1; test: as above
Procedure, shortened: as §1

Binder | SPOT peptide array binding signal intensity
KKIRLIFTYPSTVGR | 4650

molecular target: CaHof1; test: as above
Procedure, shortened: as §1

Binder | SPOT peptide array binding signal intensity
KKIRLIFTYPSTVGR | 2.25

molecular target: CaHse1; test: as above
Procedure, shortened: as §1

Binder | SPOT peptide array binding signal intensity
KKIRLIFTYPSTVGR | 282

molecular target: CaLsb1; test: as above
Procedure, shortened: as §1

Binder | SPOT peptide array binding signal intensity
KKIRLIFTYPSTVGR | 79.2

molecular target: CaLsb4; test: as above
Procedure, shortened: as §1

Binder | SPOT peptide array binding signal intensity
KKIRLIFTYPSTVGR | 354

molecular target: CaMyo5; test: as above
Procedure, shortened: as §1

Binder | SPOT peptide array binding signal intensity
KKIRLIFTYPSTVGR | 77.2

molecular target: CaNbp2; test: as above
Procedure, shortened: as §1

Binder | SPOT peptide array binding signal intensity
KKIRLIFTYPSTVGR | 966

molecular target: CaRvs167; test: as above
Procedure, shortened: as §1

Binder | SPOT peptide array binding signal intensity
KKIRLIFTYPSTVGR | 274

molecular target: CaRvs167-3; test: as above
Procedure, shortened: as §1

Binder | SPOT peptide array binding signal intensity
KKIRLIFTYPSTVGR | 2180

molecular target: CaSho1; test: as above
Procedure, shortened: as §1

Binder | SPOT peptide array binding signal intensity
KKIRLIFTYPSTVGR | 1570

molecular target: CaSla1-D1-D2; test: as above
Procedure, shortened: as §1

Binder | SPOT peptide array binding signal intensity
KKIRLIFTYPSTVGR | 21

molecular target: CaSla1-D3; test: as above
Procedure, shortened: as §1

Binder | SPOT peptide array binding signal intensity
KKIRLIFTYPSTVGR | 487

molecular target: ScAbp1; test: as above
Procedure, shortened: as §1

Binder | SPOT peptide array binding signal intensity
KKIRLIFTYPSTVGR | 15

molecular target: ScBbc1; test: as above
Procedure, shortened: as §1

Binder | SPOT peptide array binding signal intensity
KKIRLIFTYPSTVGR | 4.75

molecular target: ScBem1-D1; test: as above
Procedure, shortened: as §1

Binder | SPOT peptide array binding signal intensity
KKIRLIFTYPSTVGR | 19

molecular target: ScBzz1-D1; test: as above
Procedure, shortened: as §1

Binder | SPOT peptide array binding signal intensity
KKIRLIFTYPSTVGR | 23

molecular target: ScBzz1-D2; test: as above
Procedure, shortened: as §1

Binder | SPOT peptide array binding signal intensity
KKIRLIFTYPSTVGR | 325

molecular target: ScCyk3; test: as above
Procedure, shortened: as §1

Binder | SPOT peptide array binding signal intensity
KKIRLIFTYPSTVGR | 210

molecular target: ScFus1; test: as above
Procedure, shortened: as §1

Binder | SPOT peptide array binding signal intensity
KKIRLIFTYPSTVGR | 3720

molecular target: ScHof1; test: as above
Procedure, shortened: as §1

Binder | SPOT peptide array binding signal intensity
KKIRLIFTYPSTVGR | 1.75

molecular target: ScHse1; test: as above
Procedure, shortened: as §1

Binder | SPOT peptide array binding signal intensity
KKIRLIFTYPSTVGR | 1750

molecular target: ScLsb1; test: as above
Procedure, shortened: as §1

Binder | SPOT peptide array binding signal intensity
KKIRLIFTYPSTVGR | 32

molecular target: ScLsb2; test: as above
Procedure, shortened: as §1

Binder | SPOT peptide array binding signal intensity
KKIRLIFTYPSTVGR | 5

molecular target: ScLsb3; test: as above
Procedure, shortened: as §1

Binder | SPOT peptide array binding signal intensity
KKIRLIFTYPSTVGR | 389

molecular target: ScLsb4; test: as above
Procedure, shortened: as §1

Binder | SPOT peptide array binding signal intensity
KKIRLIFTYPSTVGR | 60

molecular target: ScMyo3; test: as above
Procedure, shortened: as §1

Binder | SPOT peptide array binding signal intensity
KKIRLIFTYPSTVGR | 4

molecular target: ScMyo5; test: as above
Procedure, shortened: as §1

Binder | SPOT peptide array binding signal intensity
KKIRLIFTYPSTVGR | 5

molecular target: ScNbp2; test: as above
Procedure, shortened: as §1

Binder | SPOT peptide array binding signal intensity
KKIRLIFTYPSTVGR | 744

molecular target: ScPex13; test: as above
Procedure, shortened: as §1

Binder | SPOT peptide array binding signal intensity
KKIRLIFTYPSTVGR | 14.5

molecular target: ScRvs167; test: as above
Procedure, shortened: as §1

Binder | SPOT peptide array binding signal intensity
KKIRLIFTYPSTVGR | 26.2

molecular target: ScSho1; test: as above
Procedure, shortened: as §1

Binder | SPOT peptide array binding signal intensity
KKIRLIFTYPSTVGR | 2150

molecular target: ScSla1-D1-D2; test: as above
Procedure, shortened: as §1

Binder | SPOT peptide array binding signal intensity
KKIRLIFTYPSTVGR | 83.5

molecular target: ScSla1-D3; test: as above
Procedure, shortened: as §1

Binder | SPOT peptide array binding signal intensity
KKIRLIFTYPSTVGR | 57.8

molecular target: SpAbp1-D1; test: as above
Procedure, shortened: as §1

Binder | SPOT peptide array binding signal intensity
KKIRLIFTYPSTVGR | 132

molecular target: SpBbc1; test: as above
Procedure, shortened: as §1

Binder | SPOT peptide array binding signal intensity
KKIRLIFTYPSTVGR | 41

molecular target: SpBzz1-D1; test: as above
Procedure, shortened: as §1

Binder | SPOT peptide array binding signal intensity
KKIRLIFTYPSTVGR | 133

molecular target: SpBzz1-D2; test: as above
Procedure, shortened: as §1

Binder | SPOT peptide array binding signal intensity
KKIRLIFTYPSTVGR | 0.5

molecular target: SpCyk3; test: as above
Procedure, shortened: as §1

Binder | SPOT peptide array binding signal intensity
KKIRLIFTYPSTVGR | 92

molecular target: SpHof1; test: as above
Procedure, shortened: as §1

Binder | SPOT peptide array binding signal intensity
KKIRLIFTYPSTVGR | 315

molecular target: SpHof1-2; test: as above
Procedure, shortened: as §1

Binder | SPOT peptide array binding signal intensity
KKIRLIFTYPSTVGR | 91

molecular target: SpHof1-3; test: as above
Procedure, shortened: as §1

Binder | SPOT peptide array binding signal intensity
KKIRLIFTYPSTVGR | 872

molecular target: SpHse1; test: as above
Procedure, shortened: as §1

Binder | SPOT peptide array binding signal intensity
KKIRLIFTYPSTVGR | 910

molecular target: SpLsb1; test: as above
Procedure, shortened: as §1

Binder | SPOT peptide array binding signal intensity
KKIRLIFTYPSTVGR | 2

molecular target: SpLsb4; test: as above
Procedure, shortened: as §1

Binder | SPOT peptide array binding signal intensity
KKIRLIFTYPSTVGR | 210

molecular target: SpMyo1; test: as above
Procedure, shortened: as §1

Binder | SPOT peptide array binding signal intensity
KKIRLIFTYPSTVGR | 14

molecular target: SpNbp2; test: as above
Procedure, shortened: as §1

Binder | SPOT peptide array binding signal intensity
KKIRLIFTYPSTVGR | 1780

molecular target: SpPex13; test: as above
Procedure, shortened: as §1

Binder | SPOT peptide array binding signal intensity
KKIRLIFTYPSTVGR | 24

molecular target: SpRvs167; test: as above
Procedure, shortened: as §1

Binder | SPOT peptide array binding signal intensity
KKIRLIFTYPSTVGR | 21

molecular target: SpSla1-D1-D2; test: as above
Procedure, shortened: as §1

Binder | SPOT peptide array binding signal intensity
KKIRLIFTYPSTVGR | 5

molecular target: SpSla1-D3; test: as above
Procedure, shortened: as §1

Binder | SPOT peptide array binding signal intensity
KKIRLIFTYPSTVGR | 49
